The values below come from PubChem BioAssay.

Measured potencies and affinities stand elsewhere. Calls of active or inactive are those of the source.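 How the source made its calls: active means a dose-response fit showing signal loss, with half-maximal concentration no higher than twice the top tested dose; inconclusive means flat fit between 30% and 70% signal loss, or poor fit; inactive means the rest.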

This test is described as follows: HepG2 cell cytotoxicity, dose response, cytotoxicity control, cherry-picks, set 2 (AID 687002). The following applies: HepG2 viability, ATP luminescence (CellTiter-Glo), 48 h; series mostly up to 26 µM. A general note: ATP-based viability assays read luminescence as a measure of living cells.
`C[C@@H](NC(=O)C[C@H]1CC[C@@H](NC(=O)Cc2ccccn2)[C@@H](CO)O1)c1ccccc1`: the outcome was inactive.
The entry for `CC(=O)N1CCN(c2ccc(NC(=S)NC(=O)c3ccc(C)c([N+](=O)[O-])c3)cc2)CC1` is “inactive”; for `CO[C@H](CN(C)Cc1ccc2c(c1)OCO2)[C@@H](C)CN(C(=O)c1ccccc1)[C@@H](C)CO` it is “inactive”; for `CN1C(=O)c2cc(NC(=O)NC3CCCC3)ccc2OC[C@H]2O[C@@H](CC(=O)NCC3CC3)CC[C@@H]21` it is “inactive”.
In the case of `COc1cccc(S(=O)(=O)Nc2ccc3c(c2)[C@@H]2C[C@@H](CC(=O)NCc4cccc(F)c4)O[C@H](CO)[C@@H]2O3)c1`, the compound was called inactive.
Regarding `COc1ccccc1NC(=O)N[C@@H]1CC[C@H](CCn2cc(-c3ccccc3OC)nn2)O[C@H]1CO`, the compound was classed as inactive.
On to `O=C(NC1CCCC1)N1CCCCN2[C@H](CO)[C@@H](c3ccc(-c4cncnc4)cc3)[C@H]2C1`, for which the call was inactive.
With `C[C@H](O)C#Cc1cnc2c(c1)C(=O)N([C@@H](C)CO)C[C@@H](C)[C@@H](CN(C)C(=O)Cc1ccncc1)O2` the entry was “inactive”.
`COc1cccc(S(=O)(=O)N(C)C[C@@H]2Oc3ncc(-c4cccc(F)c4)cc3C(=O)N([C@H](C)CO)C[C@@H]2C)c1`: the compound was called inactive.
On to `Cc1nnc(NC(=O)CSc2ncnc3c2cnn3-c2ccccc2C)s1`, for which the outcome was inactive.
With `CC(C)NC(=O)Nc1ccc2c(c1)CC(=O)N([C@H](C)CO)C[C@@H](C)[C@H](CN(C)Cc1ccc3c(c1)OCO3)O2` the entry was “inactive”.
For `CC(C)NC(=O)NCC[C@@H]1CC[C@@H](NC(=O)CN(C)C)[C@@H](CO)O1`, the compound was classed as inactive.
As for `Cc1cc(C)c(N2CCCC2C(=O)Nc2cccc(C(F)(F)F)c2)c(C)c1` (centres undefined), the outcome was inactive.
Turning to `CO[C@H]1CN(C)C(=O)c2cc(NS(=O)(=O)c3ccc(C)cc3)ccc2OC[C@@H](C)N(C(=O)NC(C)C)C[C@@H]1C`, the result was inactive.
With `COc1ccccc1NC(=O)N[C@H]1CC[C@@H](CCn2cc(-c3ccccc3OC)nn2)O[C@@H]1CO`, the compound was called inactive.
Regarding `C[C@@H]1CN([C@@H](C)CO)C(=O)c2cccc(NS(=O)(=O)c3ccc(F)cc3)c2O[C@H]1CN(C)S(=O)(=O)c1ccc(Cl)cc1`, the compound was classed as inactive.
Consider `C[C@H]1CCCCO[C@H](CN(C)C(=O)c2ccncc2)[C@@H](C)CN([C@@H](C)CO)C(=O)c2cc(NC(=O)Cc3ccccc3)ccc2O1`, for which the call was inactive.
The entry for `CC(=O)NC[C@H]1[C@@H](c2ccc(C3=CCCC3)cc2)[C@@H](CO)N1C(=O)NC(C)C` is “inactive”; for `CCC(C)(C(=O)Nc1cccc(C)c1)N1CCC1=O` (centres undefined) it is “inactive”; for `C[C@@H]1CCCCO[C@H](CN(C)C(=O)Nc2ccc(F)cc2)[C@H](C)CN([C@@H](C)CO)C(=O)c2cc(NS(=O)(=O)c3ccc(Cl)cc3)ccc2O1` it is “inactive”.
`O=C(C[C@@H]1CC[C@H](NC(=O)Cc2ccccn2)[C@H](CO)O1)NCCc1ccccc1`: the outcome was inactive.
With `O=C(Nc1cccc(F)c1)N[C@H]1CC[C@@H](CCNS(=O)(=O)c2cccc(Cl)c2)O[C@@H]1CO`, the outcome was inactive.
With `CCNC(=O)Nc1ccc2c(c1)C(=O)N(C)[C@H]1CC[C@H](CC(=O)N[C@@H](C)c3ccccc3)O[C@H]1CO2` the entry was “inactive”; with `Cc1cccc(C)c1NC(=O)CN1CCCC1`, “inactive”; with `CN1CCN(C(=O)CN(c2ccc(I)cc2)S(=O)(=O)c2ccccc2)CC1`, “inactive”.
In the case of `C[C@@H]1CN([C@@H](C)CO)S(=O)(=O)c2ccc(C#Cc3ccc(F)cc3)cc2O[C@H]1CN(C)C(=O)NC1CCCC1`, the compound was called inactive.
For `CC(=O)NNC(=O)CSc1nnc(-c2ccccc2)c(-c2ccccc2)n1`, the call was inactive.
With `CC(C)(C)C(=O)N1CCCC1C(=O)Nc1ccccc1` (centres undefined) the entry was “inactive”.
With `O=C(C[C@@H]1C[C@@H]2c3cc(NC(=O)Nc4ccc(F)cc4)ccc3O[C@@H]2[C@@H](CO)O1)NCC1CC1`, the outcome was inactive.
For `C[C@H](CO)N1C[C@H](C)[C@H](CN(C)S(=O)(=O)c2ccc(F)cc2)Oc2ccc(NS(=O)(=O)c3ccc(Cl)cc3)cc2C1=O`, the outcome was inactive.
In the case of `COCCNC(=O)C[C@@H]1CC[C@H]2[C@@H](COC[C@H](O)CN2Cc2cccc(-c3ccncc3)c2)O1`, the outcome was inactive.
`CC(C)NC(=O)Nc1cccc2c1O[C@H](CN(C)C)[C@H](C)CN([C@H](C)CO)C2=O`: the call was inactive.
The entry for `COc1cccc(S(=O)(=O)N(C)C[C@H]2OCc3cnnn3CCCC(=O)N([C@H](C)CO)C[C@H]2C)c1` is “inactive”; for `C[C@@H]1CN([C@@H](C)CO)C(=O)c2cccc(N(C)C)c2O[C@H]1CN(C)C(=O)Nc1ccc(C(F)(F)F)cc1` it is “inactive”; for `COc1ccccc1CNC(=O)COc1ccc2c(c1)CCC2` it is “inactive”.
With `C[C@H](CO)N1C[C@H](C)[C@H](CN(C)C(=O)Nc2cccc3ccccc23)Oc2ccc(NC(=O)Nc3ccccc3)cc2C1=O` the entry was “inactive”.
As to `CCCNC(=O)N(C)C[C@@H]1Oc2ncc(C#CC3CCCCC3)cc2C(=O)N([C@H](C)CO)C[C@@H]1C`, the compound was called inactive.
With `O=C(NC1CCCCC1)N[C@@H]1CC[C@@H](CCNS(=O)(=O)c2ccc(Cl)cc2)O[C@H]1CO` the entry was “inactive”.
Regarding `C[C@@H]1CN([C@@H](C)CO)C(=O)c2cc(NS(=O)(=O)c3ccc(F)cc3)ccc2O[C@@H](C)CCCCO[C@@H]1CN(C)Cc1ccc2c(c1)OCO2`, the outcome was inactive.
